Where “and” joins values, the source holds several entries; their conditions need not be identical. Equal entries are not always repeated. The campaign covered roughly 16,000 compounds. About 160 (1%) were called active. Inconclusive results (about 8%) are left out. This is one part of a sample in which actives are shown more often than they occur. Calls come from the whole dose curve; as a rule, active = well fitted activation curve with a large enough effect; inconclusive = small, poorly fitted or top-dose-only effect; inactive = no such curve, though single readings can be large or run the other way.
Biological target: Rap guanine nucleotide exchange factor 3 (Homo sapiens) (UniProt O95398)
Test: Validation qHTS for agonist of cAMP-regulated guanine nucleotide exchange factor 3 (EPAC1); note: nearly all actives have a fitted effect of over 70% in size
Details: EPAC1 Rap1b BODIPY-GDP exchange, fluorescence; max response: active compounds read high, percent of cAMP control response
From the text: Assay Provider (PI): Xiaodong Cheng Ph.D.
The University of Texas Medical Branch, […], TX
In multi-cellular eukaryotic organisms, the effects of cAMP are transduced by two ubiquitously-expressed intracellular cAMP receptors, the classic protein kinase A/cAMP-dependent protein kinase (PKA/cAPK) and the more recently discovered exchange protein directly activated by cAMP/cAMP-regulated guanine nucleotide exchange factor (EPAC/cAMP-GEF). Both PKA and EPAC are ubiquitously expressed in all tissues, and an increase in intracellular cAMP levels will lead to the activation of both PKA and EPAC. Therefore, careful dissections of the individual role and relative contribution of EPAC and PKA within the overall cAMP signaling in various model systems are critical for further elucidating the mechanism of cAMP signaling. To date no EPAC-specific antagonists and agonist, as well as isoform-specific agonists have been reported, and developing EPAC-specific pharmacological probes to determine the physiological functions that EPAC play in the overall cAMP-mediated signaling remains a major challenge within the research field. Furthermore, identified regulators of EPAC may lead to new mechanism-based therapeutic strategies specifically targeting the EPAC / cAMP-signaling components as EPAC has been implicated to play important roles in major human pathological conditions such as diabetes, heart disease, and cancer.
This qHTS will be used to screen the Molecular Libraries Small Molecule Repository (MLSMR) as a concentration-titration series using the NCGC unique quantitative screening (qHTS) platform to find activators for EPAC1. In addition, this assay will also be used as a counterscreen for the EPAC2 qHTS. This fluorescent based assay is developed and validated for EPAC1 that measures exchange using EPAC effector Rap1 complex with BODIPY-GDP, a GDP analog with a tethered fluorophores. Activators are identified by monitoring the change in fluorescence signal as the exchanged free BODIPY-GDP has a reduced fluorescence compared to Rap1-bound BODIPY-GDP. Increase in signal (activation) is the desired outcome for the EPAC1 agonist while no activity in this assay is desired for the EPAC2 agonist counterscreen.
[1] de Rooij, J., Zwartkruis, F. J., Verheijen, M. H., Cool, R. H., Nijman, S. M., Wittinghofer, A., and Bos, J.L. (1998) Nature 396, 474-477.
Briefly, three uL of reagents (100 nM EPAC1, 250 nM RAP1B-BODIPY-GDP, 50 uM GDP) were dispensed into a 1536-well Greiner black solid-bottom medium binding assay plate. Controls and test compounds (23 nL) were transferred to the plate via a Kalypsys pin tool equipped with a 1536-pin array. The plates were centrifuged at 1,000 rpm for 15 seconds followed by 5 minute incubation at room temperature. The assay plates were read at 5 minute intervals for 30 minutes in the ViewLux plate reader using 480nm excitation and 540nm emission filters. The results were normalized to the agonist positive control of 6.5 mM cAMP.
% is set by controls: 0 for no effect and ±100 for the full control effect; potency is the fitted concentration of half-maximal effect.

Chain of Rap guanine nucleotide exchange factor 3 (Homo sapiens) (O95398 whole entry, looked up): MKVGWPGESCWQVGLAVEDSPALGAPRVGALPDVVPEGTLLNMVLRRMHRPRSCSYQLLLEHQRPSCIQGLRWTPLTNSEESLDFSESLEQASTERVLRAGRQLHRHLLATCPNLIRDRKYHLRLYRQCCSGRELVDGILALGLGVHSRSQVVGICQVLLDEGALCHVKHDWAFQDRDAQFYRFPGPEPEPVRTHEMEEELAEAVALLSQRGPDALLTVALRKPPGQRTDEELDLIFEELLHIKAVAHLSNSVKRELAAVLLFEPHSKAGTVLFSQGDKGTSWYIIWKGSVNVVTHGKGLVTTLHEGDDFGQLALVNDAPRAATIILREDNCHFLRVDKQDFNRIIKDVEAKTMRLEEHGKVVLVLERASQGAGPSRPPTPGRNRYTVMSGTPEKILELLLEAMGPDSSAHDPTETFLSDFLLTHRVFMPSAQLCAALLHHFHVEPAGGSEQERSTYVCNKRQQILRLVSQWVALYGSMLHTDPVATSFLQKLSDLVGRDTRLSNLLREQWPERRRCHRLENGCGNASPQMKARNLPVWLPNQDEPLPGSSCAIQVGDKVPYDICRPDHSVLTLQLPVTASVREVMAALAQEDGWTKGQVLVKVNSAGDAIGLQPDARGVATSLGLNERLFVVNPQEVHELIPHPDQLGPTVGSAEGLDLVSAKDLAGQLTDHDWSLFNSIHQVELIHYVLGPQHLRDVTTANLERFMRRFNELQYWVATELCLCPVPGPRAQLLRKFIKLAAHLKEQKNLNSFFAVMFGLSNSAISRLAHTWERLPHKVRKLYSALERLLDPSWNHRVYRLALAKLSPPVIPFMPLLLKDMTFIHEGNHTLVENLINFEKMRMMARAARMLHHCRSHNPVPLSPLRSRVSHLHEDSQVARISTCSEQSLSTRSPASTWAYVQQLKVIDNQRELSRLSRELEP

Structure (SMILES)	max response	Potency
O=C(c1cc(C(F)(F)F)cc(C(F)(F)F)c1)N1CCC2(CC1)CN(c1ccncc1)C2	12.3% (inactive)	
CC(=O)Nc1cc(C(=O)N2CCc3c(Cl)cccc3C2)cc2ncn(CCc3ccccn3)c12	1.17% (inactive)	
COc1ccccc1-c1cc(NCc2cccs2)ncn1	-0.282% (inactive)	
COc1ccc(C(=O)N2CCC3(CC2)CCN(c2ccccn2)CC3)cc1	-52.8% (inactive)	
CN1CCN2c3ccccc3Cc3ccccc3[C@@H]2C1	-0.216% (inactive)	
CC(C)(C)NCC(O)COc1cccc2[nH]c(=O)[nH]c12 (stereo not drawn)	-8.93% (inactive) and -6.11% (inactive)	
CC(=O)Oc1c2c(c3c(c1CC=C(C)C)O[C@@]14C(=CC5CC1C(C)(C)OC4(C/C=C(\C)C(=O)O)C5=O)C3=O)OC(C)(CCC=C(C)C)C=C2 (stereo partly drawn)	-112% (inactive)	
O=C(C[n+]1cc(Br)cc2ccccc21)c1ccc(F)cc1	6.56% (inactive)	
COc1ccc(CCNc2ncnc3sc(C(=O)N4CCCC4)c(C)c23)cc1OC	-3.63% (inactive)	
COC(=O)[C@@H]1C[C@H](NC(=O)c2ccccc2C(F)(F)F)CN1Cc1cccc(O)c1	-10.1% (inactive)	
CC(C)NC(=O)N1CCC2(CC1)CCN(C(=O)c1cccn1C)CC2	-49.6% (inactive)	
OCC1CCCN(c2nc3cc4c(cc3cc2CNCc2cccs2)OCO4)C1 (stereo not drawn)	-2.38% (inactive)	
O=C(c1cc(C(F)(F)F)cc(C(F)(F)F)c1)N1CCC[C@@]2(CCN(c3ccccn3)C2)C1	-122% (inactive)	
CCOC(=O)Cc1cccc(-c2cc(CCCCCCc3ccc(O[C@H]4O[C@H](COC(C)=O)[C@@H](OC(C)=O)[C@H](OC(C)=O)[C@@H]4OC(C)=O)c(-c4cccc(CC(=O)OCC)c4)c3)ccc2O[C@H]2O[C@H](COC(C)=O)[C@@H](OC(C)=O)[C@H](OC(C)=O)[C@@H]2OC(C)=O)c1	-9.09% (inactive)	
CC(=O)Nc1ccccc1-c1nc(CNC(=O)c2ccc(Cl)cc2)c(C)o1	-0.968% (inactive)	
CC1CC[C@@]23CCC4(C)[C@@]5(C)CCC6C(C)(C)C(O)CC[C@@]6(C)C5C=C[C@@]4(OC2=O)C3C1C (stereo partly drawn)	-57.5% (inactive)	
O=c1c(-c2ccc(F)c(F)c2)nc2cncnc2n1-c1ccccc1	-25.2% (inactive)	
Cc1[nH]c2c(C(=O)NCC3Cc4cccc(-c5cccnc5)c4O3)cccc2c1C (stereo not drawn)	19.3% (inactive)	
O=C(c1cc2ccccc2o1)N1CCN(Cc2ccccc2)CC1	-2.2% (inactive)	
COc1ccc(Oc2ncc3nc(-c4ccc(F)cc4)c(=O)n(C)c3n2)cc1	-48.7% (inactive)	
O=C(c1ccco1)N1CCC[C@@]2(CCN(c3ccccc3)C2)C1	-31.3% (inactive)	
CN(C)C(=O)[C@@H]1C[C@@H](Sc2nc3ccccc3[nH]2)CN1Cc1ccc(Cl)cc1	0.834% (inactive)	

Structure (SMILES)	max response	Potency
CC(N)=NCc1cccc(CN)c1	8.83% (inactive) and -11.8% (inactive)	
CC(=O)OCC(=O)[C@@]1(O)CCC2C3CCC4=CC(=O)CC[C@@]4(C)[C@]3(F)C(O)C[C@]21C (stereo partly drawn)	-5.21% (inactive)	
O=c1cnc2cnc(Nc3ccccc3)nc2n1Cc1ccc(F)cc1	-19.3% (inactive)	
O=C(c1cnccn1)N1CCC2(CCCN(Cc3ccccc3)C2)CC1	-21.3% (inactive)	
Cc1nc2cc(NC(=O)[C@@H]3C[C@@H](Sc4ccccn4)CN3Cc3ccccc3C)ccc2s1	16.2% (inactive)	
NNc1nnc(Cc2ccncc2)c2ccccc12	17.7% (inactive)	
CS(=O)(=O)N1CCC2(CC1)CN(Cc1ccccc1)C2	-14.5% (inactive)	
O=C(c1csnn1)N1CCC2(CC1)CN(c1ncccn1)C2	26.8% (inactive)	
CNc1nc(-c2ccccc2OC)nc2ccccc12	24.4% (inactive)	
CC(=O)c1ccc(F)c(-c2cc(C)cc3c2OC(CNC(=O)Cc2c[nH]c4ccccc24)C3)c1 (stereo not drawn)	24.4% (inactive)	
O=C1C[C@H]2C=CCc3cccc(c32)CN1Cc1ccccc1	-26.6% (inactive)	
O=C1OC(C(O)CO)C(O)=C1O (stereo not drawn)	21.1% (inactive)	
COc1cc(=O)n2c(c1C(=O)N(C)Cc1nonc1C)CCN(C(=O)c1ccc(C)cc1C)CC2	-17.4% (inactive)	
CC(C(=O)O)c1ccc(C2CCCCC2)c2ccccc12 (stereo not drawn)	5.84% (inactive)	
O=C(c1csnn1)N1CCC2(CCN(Cc3nccs3)CC2)CC1	-44.7% (inactive)	
C=O	-10.7% (inactive)	
O=C(c1cnccn1)N1CCC2(CCN(Cc3cc(C(F)(F)F)cc(C(F)(F)F)c3)CC2)CC1	-66.3% (inactive)	
O=C(O)CCc1cccnc1	-31.6% (inactive)	
Cc1cnc(C(=O)N2CCOc3ccc(CN4CCCC(C(=O)c5cccnc5)C4)cc3C2)[nH]1 (stereo not drawn)	-8.53% (inactive)	
CCOC(=O)C[C@H]1c2ccc(C(F)(F)F)cc2S(=O)(=O)N1c1ccccc1	-85% (inactive)	
COCCn1c(=O)c(-c2cc(F)cc(F)c2)nc2cncnc21	-6.52% (inactive)	
COC(=O)c1ccccc1-c1cc(C)cc2c1OC(CNC(=O)C1CCOC1)C2 (stereo not drawn)	15.3% (inactive)	

Structure (SMILES)	max response	Potency
CC(Oc1ccccc1)C(=O)N[C@@H]1C(=O)N2[C@@H]1SC(C)(C)[C@@H]2C(=O)O (stereo partly drawn)	-0.674% (inactive)	
O=C(O)CCC(=O)O	-16.2% (inactive)	
CS(=O)(=O)N1CCC[C@@]2(CCN(c3ccncc3)C2)C1	-34% (inactive)	
COc1cc(=O)n2c(c1C(=O)N(C)Cc1nccs1)CCN(Cc1ccc(Cl)cc1)CC2	-7.19% (inactive)	
CN1CCC2(CC1)CCN(S(=O)(=O)c1ccccc1)CC2	2.56% (inactive)	
Cc1cc(C(=O)NCC2Cc3cccc(-c4cncnc4)c3O2)c(C)o1 (stereo not drawn)	3.15% (inactive)	
COc1ccc(-n2c(=O)c(C)nc3cnc(N4CCOCC4)nc32)cc1	-14.8% (inactive)	
O=c1[nH]c(=O)c2nc3ccccc3nc2[nH]1	-1.62% (inactive) and 3.86% (inactive)	
Cc1nc2cnc(Oc3cccc(Cl)c3)nc2n(C2CC2)c1=O	-12.8% (inactive)	
C#CCCCCCCCCCCCCCCCC(=O)O	-16.8% (inactive) and -0.644% (inactive)	
CC(C)[C@H](CO)Nc1nc(Nc2cc(N)cc(Cl)c2)c2ncn(C(C)C)c2n1	16.3% (inactive)	
O=C(O)C1CCN(c2ncnc3ccc(-c4ccccc4C(F)(F)F)cc23)CC1	-7.12% (inactive)	
COc1ccccc1CNc1ncncc1-c1cccc(NS(C)(=O)=O)c1	-3.54% (inactive)	
CN1CCN(c2ncncc2-c2ccc(C(=O)N(C)C)cc2)CC1	-22% (inactive)	
CC(C)C1=CC2=CC[C@@H]3[C@](C)(CO)CCC[C@]3(C)C2CC1 (stereo partly drawn)	-8.55% (inactive)	
N#CCCn1c(=O)c(-c2cc(F)cc(F)c2)nc2cnc(Oc3ccccc3)nc21	3.54% (inactive)	
FC(F)(F)c1ccccc1-c1cc(NCc2ccccc2)ncn1	-105% (inactive)	
O=C1CCN(CCc2ccccc2)CCN1CCOc1ccccc1	21.5% (inactive)	
CC(C)C(=O)NC(C)c1nnc2n1CCN(Cc1cccc3ncccc13)CC2 (stereo not drawn)	-0.781% (inactive)	
C=C1CC[C@H](O)CC1=C/C=C1\CCC[C@]2(C)[C@@H]([C@H](C)/C=C/[C@H](C)C(C)C)CC[C@@H]12	-127% (inactive)	
COc1ccc(CNc2ncncc2-c2ccccc2C)c(OC)c1	-35% (inactive)	
O=c1c(CCc2ccccc2)nc2cncnc2n1C1CC1	26% (inactive)	

Structure (SMILES)	max response	Potency
Cc1cc2nc3c(=O)[nH]c(=O)nc-3n(C[C@H](O)[C@H](O)[C@H](O)CO)c2cc1C		100 µM (active)
CCNCCCNCCCNCCCNCC	-1.46% (inactive)	
N#C/C(=C\c1ccc(O)c(O)c1)C(N)=O	-9.7% (inactive) and -17.1% (inactive)	
O=C(O)/C(=C/c1c(C(=O)O)[nH]c2cc(Cl)cc(Cl)c12)c1ccccc1	-0.525% (inactive)	
Cc1noc(C)c1-c1nccc(N2CCOCC2)n1	5.18% (inactive)	
C=C1C(=C/C=C2\CCC[C@]3(C)[C@@H]([C@H](C)CCCC(C)(C)O)CC[C@@H]23)C[C@@H](O)C[C@@H]1O	-16.6% (inactive)	
COc1cc2c(cc1OC)CC(=O)N(CCCN(C)C[C@H]1Cc3cc(OC)c(OC)cc31)CC2	1.48% (inactive)	
O=C1NC(CC(=O)N2CCC(n3c(C4CCC4)nc4cccnc43)CC2)c2ccccc21 (stereo not drawn)	2.72% (inactive)	
CN(Cc1cccc2ncccc12)C(=O)c1cnn(-c2nccc(-c3ccccc3F)n2)c1C1CC1	-28.3% (inactive)	
COc1ccccc1-c1nc(N2CCN(C)CC2)c2ccccc2n1	-31.8% (inactive)	
COc1ccccc1CNc1ncncc1-c1cccnc1	-29.8% (inactive)	
COc1cccc(-c2nc(Nc3ccncc3)c3ccccc3n2)c1		100 µM (active)
CN(C)c1ccc(/C=C/c2c3ccccc3nc3ccccc23)cc1	23.9% (inactive)	
CCCc1nc2c(C)cc(-c3nc4ccccc4n3C)cc2n1Cc1ccc(-c2ccccc2C(=O)O)cc1	-43.1% (inactive)	
CCN(Cc1ccncc1)C(=O)[C@@H](CO)c1ccccc1	7.04% (inactive)	
CCC1CN(CCNC(=O)c2cccc(C)n2)Cc2cc(OC)ccc2O1 (stereo not drawn)	8.26% (inactive)	
O=C(c1csnn1)N1CCC[C@@]2(CCN(c3cccc(-c4ccccc4)c3)C2)C1	-63.8% (inactive)	
NCCCNCCCCN(CCCN)/[N+]([O-])=N/O	-13.7% (inactive)	
CCCCC[C@H]1CN(C2CCCCC2)C(=O)[C@@H]1CC(=O)NCc1ccc(OC)cc1	-76.4% (inactive)	
CC1(C)[C@H](O[C@H]2O[C@H](C(=O)O)[C@@H](O)[C@H](O)[C@H]2O[C@@H]2O[C@H](C(=O)O)[C@@H](O)[C@H](O)[C@H]2O)CC[C@@]2(C)[C@H]1CC[C@]1(C)[C@H]2C(=O)C=C2[C@H]3C[C@@](C)(C(=O)O)CC[C@]3(C)CC[C@]21C	5.45% (inactive)	
O=C(Nc1cccc(F)c1)N1CC2(CCN(C(=O)c3cnccn3)CC2)C1	7.33% (inactive)	
CC(=O)Nc1ccc(SC[C@H](Cc2ccccc2)N2CC[C@@H](C)CCC2=O)cc1	-7.47% (inactive)	
